Screening data as filed in PubChem BioAssay.
Compounds with a hit are over-represented: about 5.7% of the library has one in this group of screens.
PI4K2A block: inhibitors of human PI4K2A; 0.13% of 420,000 active; purified PI4K2A, ADP-Glo luminescence, 1 h; hits give low values; activity change, negative = inhibition, % at 76.9 µM; AID 1346378; in the data active means activity change below about -50%; inconclusive means mostly about -30% to -49%;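 further: -100% = wells without enzyme as full effect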
Target sequence (Q9BTU6 whole entry, looked up): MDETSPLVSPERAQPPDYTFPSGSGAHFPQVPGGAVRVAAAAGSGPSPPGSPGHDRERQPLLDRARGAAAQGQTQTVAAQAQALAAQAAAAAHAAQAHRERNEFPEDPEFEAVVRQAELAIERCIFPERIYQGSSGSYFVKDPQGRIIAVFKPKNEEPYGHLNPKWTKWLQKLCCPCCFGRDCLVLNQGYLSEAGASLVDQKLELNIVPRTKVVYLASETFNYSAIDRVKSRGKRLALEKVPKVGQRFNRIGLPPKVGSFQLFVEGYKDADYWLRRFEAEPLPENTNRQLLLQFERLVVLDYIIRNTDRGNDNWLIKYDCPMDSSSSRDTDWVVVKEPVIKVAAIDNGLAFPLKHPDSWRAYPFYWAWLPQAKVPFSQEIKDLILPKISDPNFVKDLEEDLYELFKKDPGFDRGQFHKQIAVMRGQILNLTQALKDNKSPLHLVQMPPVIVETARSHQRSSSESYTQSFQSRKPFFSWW
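ADP-Glo luminescence measured ADP generated by PI4K2A enzyme (4 ug/mL before mixing) with 1.2 mM PI substrate (pre-mix) and 300 microM ATP (pre-mix). Tris pH7.5 buffer with MgCl2, Triton X-100; 1 h reaction at ambient temperature.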
KB-3-1 tox: kills parental KB-3-1 adenocarcinoma cells | AID 1347075 | Potency, µM (titrated, usually from 46.1 µM), hits mostly cytotoxic | KB-3-1 viability, CellTiter-Glo ATP luminescence, 72 h | 1.4% of 400,000 active; further: potency means the concentration at half of the fitted maximal effect; nearly all actives have a fitted effect of over 60% in size
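KB-3-1 cells, DMEM (no phenol red) + 10% FBS; compound by pin transfer, 72 h, 37 °C. Readout: CellTiter-Glo luminescence after 10 min. Data normalized, curve-fitted.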
KB-V1 MDR tox: kills drug-selected multidrug resistant KB-V1 cells | AID 1347076 | KB-V1 MDR cells viability, CellTiter-Glo, 72 h | 3.4% of 400,000 active | Potency, µM (top dose mostly 46.1 µM), most hits filed as cytotoxic; further: potency means the concentration at half of the fitted maximal effect; nearly all actives have a fitted effect of over 60% in size
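Readout: CellTiter-Glo luminescence, 10 min after addition. Cells: KB-V1 MDR subline, 72 h at 37 degrees C with compound. Analysis: corrected, normalized data fitted to concentration-effect curves.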
Nrf2 block: blocks Nrf2 signaling | AID 504444 | Potency, µM (doses to about 46 µM), without a hit: top-dose activity change, negative = inhibition, usual class: inhibitors | A549 ARE-Fluc reporter, luciferase luminescence, 18-24 h | 2.1% of 360,000 active; further: potency means the concentration at half of the fitted maximal effect; nearly all actives have a fitted effect of over 60% in size
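Quantitative HTS in A549 cells stably bearing an antioxidant response element-firefly luciferase construct. Inhibition of Nrf2-driven transcription was scored by luminescence after 18-24 h of compound exposure at 37 °C.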
A549 viability: counter-screen for Nrf2 inhibitors: cytotoxicity in A549 cells | 0.16% of 390,000 active | Potency, µM (series often up to 46 µM), for inactives: top-dose activity change, negative = cytotoxicity, actives largely listed as inhibitors | A549 ARE-Fluc cells, CellTiter-Fluor viability, 18-24 h; further: potency means the concentration at half of the fitted maximal effect
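Cytotoxicity counterscreen: CellTiter-Fluor fluorescence was measured in A549 ARE_Fluc cells after 18-24 h of compound exposure in a concentration series. The subsequent BugLite luminescent read reports ARE-luciferase activity.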
Giardia kill: Giardia lamblia killing | AID 540267 | Giardia lamblia trophozoite viability | activity change, % at 7.66 µM, hits read low | 0.15% of 340,000 active; in the data active means activity change below about -80%; inconclusive means between about -30% and that limit;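 further: parasites exposed to compound for two days anaerobically before the ATP read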
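Giardia trophozoites, 100 cells per well, were exposed to compounds for 48 hrs at 37 deg C under anaerobic conditions; viability was then read as ATP content by bioluminescence after 15-30 min at room temperature.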
* marks the source's active call; other numbers are inactive results; i = inactive; ? = inconclusive; . = not tested or not shown. Unless noted, the call rests on the fitted dose curve; in most records, active means well fitted curve in the direction sought with a large enough effect; inconclusive means small, poorly fitted or top-dose-only effect, or another doubt; inactive means no such curve, though single readings can be large; an effect the other way counts as inactive or inconclusive. Unless noted, on the % scale 0 is the no-effect control and ±100 the full control effect.

SMILES	PI4K2A block	KB-3-1 tox	KB-V1 MDR tox	Nrf2 block	A549 viability	Giardia kill
CN(C)CCCN1c2ccccc2Sc2ccc3ccccc3c21	0	?	18µM*	-24%	?	-19
O=C(NCc1ccccc1)OC1CC2CC1[C@H]1CCCCN1C2 (some centres undefined)	-6	.	.	.	.	.
CC(C)C[C@@H]1COc2cc(Br)ccc2S(=O)(=O)N1Cc1cn(Cc2ccco2)nn1	-5	.	.	.	.	.
COc1ccc2nc(Nc3nc(C)c(C(C)=O)s3)sc2c1	-16	i	18µM*	?	-16%	1
C=C(C)CSc1nnc2[nH]c(=O)cc(N)n12	-11	16µM*	18µM*	-6%	0%	-4
COC(=O)[C@]12C[C@H](CC(=O)N3CCCCC3)C(=O)N(CCC3=CCCCC3)C1=C[C@H](C1CCCC1)O[C@@H]2C	-2	.	.	.	.	.
O=C(NC1CCCCN(Cc2cccc(C(F)(F)F)c2)C1=O)c1cccc(C(F)(F)F)c1 (centres undefined)	0	.	.	.	.	.
O=C(Cc1cccc2ccccc12)NCC(=O)N1CCN(Cc2cccc(C(F)(F)F)c2)CC1	0	?	i	21µM*	-13%	-2
CC(C)(C)CC(=O)Nc1nnc(C(F)(F)F)s1	6	i	i	?	-7%	-3
O=C(Nc1ccc(S(=O)(=O)N2CCCC2)cc1)C1CCN(S(=O)(=O)c2ccc(F)cc2)CC1	1	?	?	23µM*	0%	-4
COc1cc(/C=N\NC(=O)c2ccc(-c3ccccc3)cc2)cc(OC)c1OC(C)=O	-13	i	i	13µM*	2%	4
COc1ccccc1CNc1ccc(-c2nc(C)no2)cc1[N+](=O)[O-]	-2	?	?	-69%	-17%	.
O=C1CSC(=Nc2cccc(Cl)c2Cl)N1Cc1cccnc1	-1	i	16µM*	4%	0%	-17
Cc1c(C(=O)NCc2ccc(Cl)c(Cl)c2)sc(=O)n1Cc1ccc(S(=O)(=O)N(C)C)cc1	-3	8.2µM*	?	.	.	.
COc1ccc(C2Nc3ccccc3C(=O)N2c2ccccc2F)cc1COc1ccc(NC(C)=O)cc1 (centres undefined)	.	i	i	-16%	-13%	14
CCN(CC)S(=O)(=O)c1nnc(NC(=O)COc2ccccc2)s1	1	i	i	?	9%	.
Cc1ccc(NC(=O)Cc2ccccc2Cl)cc1S(=O)(=O)N(C)C	-4	?	23µM*	?	-17%	-3
CN(Cc1nc(-c2ccncc2)no1)S(=O)(=O)c1ccccc1	7	i	i	-16%	0%	14
C=CCn1c(SCc2ccc(Cl)cc2)nc2c1c(=O)[nH]c(=O)n2C	4	i	16µM*	.	-1%	-2
O=C(c1ccc(Cl)cc1)N1CCC(Oc2cccnc2)CC1	-3	.	.	.	.	.
Cc1ccccc1S(=O)(=O)Cc1ccc(C(=O)N2CCN(c3cccc(Cl)c3)CC2)o1	-2	4.1µM*	4.6µM*	18µM*	-23%	.
COC(=O)[C@]12C[C@H](CC(=O)N3CCC(c4ccccc4)CC3)C(=O)N(CCC3=CCCCC3)C1=C[C@H](C1CCCC1)O[C@@H]2C	-2	.	.	.	.	.
CCOc1cc(CNC(=O)c2ccc(Cn3c(=O)c4cccn4c4cccnc43)cc2)ccc1OC	-4	.	.	-6%	1%	.
S=c1[nH]nc(-c2ccco2)n1/N=C/C(Cl)=C/c1ccccc1	-7	i	i	?	2%	11
COc1ccc([C@H]2OC(=O)C[C@H]2C(=O)N2CCCC2)cc1OC	3	.	.	.	.	.
O=C(CCN1C(=O)/C(=C/c2ccc3c(c2)OCO3)SC1=S)Nc1cccc(C(=O)O)c1	0	i	?	1%	-8%	-8
Nc1ccc(/C=C/c2cccc3cccnc23)cc1	.	i	i	.	.	.
O=[N+]([O-])c1cc(Cl)ccc1N1CCOCC1	0	i	i	-11%	13%	-2
CCCN1C(=O)c2ccc(C(=O)Nc3cc(C)ccc3O)cc2C1=O	-56*	i	i	1%	-4%	-6
COc1ccc(C(=O)NCc2nc(-c3cccc(C)c3)no2)cc1OC	-3	.	.	-29%	8%	.
